Reference: PubChem BioAssay (NCATS)
Records with an inconclusive call do not appear. Active and inactive are the calls of the source. Unless noted, the call rests on the fitted dose curve; in most records, active means well fitted curve in the direction sought with a large enough effect; inconclusive means small, poorly fitted or top-dose-only effect, or another doubt; inactive means no such curve, though single readings can be large; an effect the other way counts as inactive or inconclusive.

Columns and labels:
[1] = Cell Viability - LYMP2-001 (AID 921); settings: LYMP2-001 lymphoblastoid cell viability; series mostly up to 92.2 µM;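 further: 0% = DMSO only and full inhibition = tetraoctylammonium bromide control wells; nearly all actives have a fitted effect of over 70% in size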
Method in brief: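 Cellular ATP loss read by luciferase luminescence after 24 h compound exposure at 37 C in complete medium. LYMP2-001 lymphoblastoid cells, 2500/well; qHTS concentration-response data fitted with Hill equation for AC50.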

[2] = MultiTox-Fluor Cytotoxicity Assay - LYMP1-001 - Dead Cells (AID 946); settings: LYMP1-001 lymphoblastoid cells, dead-cell protease fluorescence; series mostly up to 92.2 µM;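 further: 0% = DMSO and 100% = tetraoctylammonium bromide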
Method in brief: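 In this qHTS, 15 uM tetraoctylammonium bromide defined 100% and DMSO defined basal activity. Lymphoblastoid cells (LYMP1-001, 2500 per well) received compound for 16 hr at 37 C before a fluorogenic dead-cell substrate readout at 485/520 nm.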

[3] = MultiTox-Fluor Cytotoxicity Assay - LYMP1-001 - Live Cells (AID 947); settings: LYMP1-001 lymphoblastoid cells, live-cell protease fluorescence viability; series mostly up to 92.2 µM;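 further: 0% = DMSO only and full inhibition = tetraoctylammonium bromide control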
Description: NIH Chemical Genomics Center [NCGC]
NIH Molecular Libraries Screening Centers Network [MLSCN]
National Institutes of Environmental Health Sciences [NIEHS]
National Toxicology Program [NTP]
We have developed a 1536-well cell-based assay for quantitative high throughput screening (qHTS) against a number of cell lines to determine in vitro cytotoxicity of small molecules. This particular assay uses a human lymphoblastoid cell line (LYMP1-001) purchased from Coriell Institute.
NCGC Assay Protocol Summary:
The MultiTox-Fluor Cytotoxicity Assay (Promega) is a homogeneous method to simultaneously measure the relative number of live and dead cells in culture by detecting changes in cell membrane integrity. There are two fluorogenic peptide substrates in the assay reagent. Viable cells are determined when the cell-permeant substrate (GF-AFC) enters the cell and is cleaved by protease from live cells resulting in liberated fluorophore. This live-cell protease activity restricted to viable cells is proportional to cell number. The dead cells are determined by using fluorogenic cell-impermeant peptide substrate (bis-AAF-R110) which cleaved by dead cell proteases leaking from damaged cell membrane.
Using the MultiTox-Fluor Cytotoxicity Assay, the relative number of live cells was measured in the lymphoblastoid cell line with complete culture medium following compound treatment for 16 hours. The assay was performed in opaque black Kalypsys 1536-well plates. In the screen, tetraoctylammonium bromide was used as positive control. Library compounds were measured for their ability to cause acute toxicity in the cell line, as reflected by a decrease in live cell protease activity, in a concentration-dependent manner. […] AC50 values were determined from concentration-response data modeled with the standard Hill equation.
qHTS protocol for MultiTox-Fluor Cytotoxicity assay
[Step] [Parameter] [Value] [Description]
1. Reagent; 5 uL; 2500 lymphoblastoid cells/well
2. Time; 5 hr; 37 C incubation
4. Controls; 23 nL; Tetraoctylammonium bromide 6.4pM to 92 uM
5. Time; 16 hr; 37 C incubation
6. Reagent; 5 uL; MuliTox-Fluor Assay reagent
7. Time; 60 min; Room Temperature
8. Detection; live-cell fluorescence (Ex/Em=405/510); EnVision plate reader
Keywords: cell viability, cytotoxicity, lymphoblastoid cell line, fluorescence, NTPHTS, NTPHTS_NCGC, NIEHS, EPA, DSSTox, MLSMR, MLSCN, NIH Roadmap, qHTS, NCGC

[4] = Cell Viability - LYMP1-002 - Assay at 16 hr (AID 948); settings: LYMP1-002 lymphoblastoid cell viability; series mostly up to 92.2 µM;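 further: 0% = DMSO alone and full effect = 92 µM tetraoctylammonium bromide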
Method in brief: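 ATP luminescence (CellTiter-Glo) was measured after 16 hr compound exposure at 37 C of 2500 lymphoblastoid LYMP1-002 cells per well. Concentration-response curves were fitted with the Hill equation to give AC50.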

[5] = MultiTox-Fluor Cytotoxicity Assay - LYMP1-002 - Live Cells (AID 955); settings: LYMP1-002 lymphoblastoid live-cell protease fluorescence viability; series mostly up to 46.1 µM; further: on the % scale 0 is the no-effect control and ±100 the full control effect
Method in brief: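 In this qHTS viability format, lymphoblastoid cells (LYMP1-002, human) received compound for 16 hr at 37 C. Fluorogenic GF-AFC cleavage by viable cells was detected at 405/510 nm after 1 h at room temperature.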

[6] = MultiTox-Fluor Cytotoxicity Assay - LYMP1-002 - Dead Cells (AID 960); settings: LYMP1-002 lymphoblastoid cells, dead-cell protease fluorescence; series mostly up to 46.1 µM;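 further: 0% = DMSO and 100% = tetraoctylammonium bromide; nearly all actives have a fitted effect of over 60% in size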
Method in brief: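 Concentration-dependent increases in membrane-leaked protease activity are quantified in LYMP1-002 cells after 16 hr treatment; values are normalized against DMSO and tetraoctylammonium bromide (15 uM) controls and AC50 derived by Hill modeling.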

[7] = MultiTox-Fluor Cytotoxicity Assay - LYMP1-003 - Dead Cells (AID 961); settings: LYMP1-003 lymphoblastoid cells, dead-cell protease fluorescence; series mostly up to 92.2 µM;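 further: 0% = DMSO and 100% = tetraoctylammonium bromide; nearly all actives have a fitted effect of over 70% in size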
Method in brief: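 Acute toxicity is scored as increased dead-cell protease activity in human lymphoblastoid LYMP1-003 cells after 16 h compound exposure in complete culture medium. Activity is normalized to DMSO basal and 15 uM tetraoctylammonium bromide as full response.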

[8] = MultiTox-Fluor Cytotoxicity Assay - LYMP1-003 - Live Cells (AID 962); settings: LYMP1-003 lymphoblastoid cells, MultiTox-Fluor live-cell protease fluorescence; series mostly up to 92.2 µM;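 further: cells exposed to compound for 16 hours at 37 °C; 0% = DMSO only and full loss = 92 µM tetraoctylammonium bromide; cytotoxic hits lower the live-cell protease signal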
Method in brief: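 Human lymphoblastoid line LYMP1-003 in complete culture medium, treated 16 hr with titrated compounds. Viable cells quantified via cell-permeant GF-AFC substrate fluorescence; AC50 derived by Hill fitting.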

[9] = Cell Viability - LYMP1-003 - Assay at 24 hr (AID 963); settings: LYMP1-003 lymphoblastoid cell viability; series mostly up to 92.2 µM;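 further: plate controls were DMSO only for no effect and tetraoctylammonium bromide positive control for full effect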
Method in brief: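 The lymphoblastoid line was treated with titrated compounds for 24 hours, and viable cell number estimated from luciferase-based ATP luminescence.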

[10] = Cell Viability - LYMP1-003 - Assay at 40 hr (AID 964); settings: LYMP1-003 lymphoblastoid viability; series mostly up to 92.2 µM; further: on the % scale 0 is the no-effect control and ±100 the full control effect; nearly all actives have a fitted effect of over 60% in size
Method in brief: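 Acute toxicity is scored as a concentration-dependent loss of intracellular ATP in LYMP1-003 cells (2500/well, complete medium) after 40 hr at 37 C, measured by CellTiter-Glo luminescence; AC50 values derive from standard Hill modelling.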

[11] = Cell Viability - LYMP2-003 (AID 965); settings: LYMP2-003 lymphoblastoid cell viability; series mostly up to 92.2 µM;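 further: cells exposed to compounds for 24 h before reading; 0% = DMSO only and full effect = 92 µM tetraoctylammonium bromide; nearly all actives have a fitted effect of over 50% in size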
Method in brief: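 CellTiter-Glo luminescence quantified ATP loss after 24 h compound treatment of LYMP2-003 lymphoblastoid cells at 37 C. Titration series were fitted with the standard Hill equation to give AC50.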

[12] = Confirmation and Secondary Assay for Modulators of Hemoglobin Beta Chain Splicing at IVS2 654 locus (AID 910); settings: HeLa EGFP-654 splicing reporter, GFP fluorescence, 48 h; series mostly up to 46.1 µM;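 further: HeLa cells stably carrying EGFP split by mutant beta-globin IVS2-654 intron; % of control where 0% means no effect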
Method in brief: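 Readout: per-well total peak green fluorescence (488 nm ex, 500–520 nm em) from objects 5–250 µm, reflecting correct splicing of an EGFP-654 reporter. Compounds were applied for 2 days at 37 °C to overnight-plated HeLa EGFP-654 cells; controls were DMSO and 500 nM IVS2-654 PNA.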

[13] = Confirmation and Secondary Assay for Modulators of Hemoglobin Beta Chain Splicing at IVS2 705 locus (AID 930); settings: HeLa EGFP-705 splicing reporter, GFP fluorescence, 48 h; series mostly up to 46.1 µM;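 further: HeLa cells stably expressing the EGFP-705 splicing reporter; GFP fluorescence per well restored by corrected splicing of the IVS2-705 intron in EGFP; % of control where 0% means no effect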
Method in brief: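 Read-out: total peak GFP fluorescence per well (488 nm excitation, 500-520 nm emission) by laser-scanning cytometry. Cells: HeLa EGFP-705 splicing reporter, 2 days compound exposure in Optimem/2% FCS.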

[14] = target: Cytochrome P450 2C19 (Homo sapiens) (UniProt P33261); test: qHTS Assay for Inhibitors and Substrates of Cytochrome P450 2C19 (AID 899); settings: recombinant CYP2C19, luciferin-H EGE luminescence; series mostly up to 57.1 µM; further: on the % scale 0 is the no-effect control and ±100 the full control effect; nearly all actives have a fitted effect of over 60% in size
Sequence of Cytochrome P450 2C19 (Homo sapiens) (P33261 whole entry, looked up): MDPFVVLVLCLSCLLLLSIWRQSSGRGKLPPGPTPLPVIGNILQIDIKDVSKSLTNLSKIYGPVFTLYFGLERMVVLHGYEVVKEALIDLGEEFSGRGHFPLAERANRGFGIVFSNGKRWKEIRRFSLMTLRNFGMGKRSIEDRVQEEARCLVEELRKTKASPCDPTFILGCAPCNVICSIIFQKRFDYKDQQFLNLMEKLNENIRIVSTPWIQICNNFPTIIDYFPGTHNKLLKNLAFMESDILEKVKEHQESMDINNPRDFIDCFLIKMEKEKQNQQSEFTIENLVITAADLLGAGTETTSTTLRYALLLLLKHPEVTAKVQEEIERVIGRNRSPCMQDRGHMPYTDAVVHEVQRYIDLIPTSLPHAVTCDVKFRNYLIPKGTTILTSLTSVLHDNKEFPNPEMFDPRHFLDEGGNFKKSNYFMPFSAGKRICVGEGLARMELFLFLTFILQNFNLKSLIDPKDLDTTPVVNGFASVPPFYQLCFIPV
Method in brief: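 Reactions contain 5nM enzyme, 10uM Luciferin-H EGE (KM) and 50mM KPO4; compound preincubates 10 min at 37C, NADPH regeneration starts turnover for 60 min. Luminescence after detection reagent gives activity.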

[15] = target: Pyruvate kinase (Leishmania mexicana) (UniProt Q27686); test: qHTS Validation Assay for Inhibitors of Leishmania Mexicana Pyruvate Kinase (AID 945);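 further: 0% = DMSO only neutral control wells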; settings: purified L. mexicana pyruvate kinase, enzyme activity, E451W mutant enzyme; series mostly up to 57.5 µM
Sequence of Pyruvate kinase (Leishmania mexicana) (Q27686 2-499 E452W): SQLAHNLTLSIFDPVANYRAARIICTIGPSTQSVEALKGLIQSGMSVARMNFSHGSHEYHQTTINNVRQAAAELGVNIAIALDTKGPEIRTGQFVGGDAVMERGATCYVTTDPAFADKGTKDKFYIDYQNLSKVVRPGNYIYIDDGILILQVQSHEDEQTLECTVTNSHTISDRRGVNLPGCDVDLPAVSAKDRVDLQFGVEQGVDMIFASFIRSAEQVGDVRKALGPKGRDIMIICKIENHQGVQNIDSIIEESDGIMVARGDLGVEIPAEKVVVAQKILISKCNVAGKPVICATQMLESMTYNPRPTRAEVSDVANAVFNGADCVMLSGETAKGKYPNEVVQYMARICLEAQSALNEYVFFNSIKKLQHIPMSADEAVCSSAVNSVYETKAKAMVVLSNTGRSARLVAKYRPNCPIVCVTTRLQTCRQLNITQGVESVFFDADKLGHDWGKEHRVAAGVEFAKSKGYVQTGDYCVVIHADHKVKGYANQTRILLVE
Method in brief: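 Luminescent ATP detection (PKLight) after a 1 h room-temperature reaction of 0.2 nM LmPYK E451W mutant with 0.5 mM PEP and 0.1 mM ADP at pH 7.2. Activity is normalized to DMSO-only control wells.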

[16] = target: Pyruvate kinase PKM (Homo sapiens) (UniProt P14618); test: qHTS Assay for Activators of Human Muscle Pyruvate Kinase (AID 954; active means well fitted curve in the direction sought with a large enough effect, not every such curve was filed as active;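 further: 0% = uninhibited enzyme and -100% = no enzyme or full thiadiazolimine inhibition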); settings: purified human muscle pyruvate kinase, luciferase-coupled luminescence, 1 h; series mostly up to 57.5 µM
Sequence of Pyruvate kinase PKM (Homo sapiens) (P14618 whole entry, looked up): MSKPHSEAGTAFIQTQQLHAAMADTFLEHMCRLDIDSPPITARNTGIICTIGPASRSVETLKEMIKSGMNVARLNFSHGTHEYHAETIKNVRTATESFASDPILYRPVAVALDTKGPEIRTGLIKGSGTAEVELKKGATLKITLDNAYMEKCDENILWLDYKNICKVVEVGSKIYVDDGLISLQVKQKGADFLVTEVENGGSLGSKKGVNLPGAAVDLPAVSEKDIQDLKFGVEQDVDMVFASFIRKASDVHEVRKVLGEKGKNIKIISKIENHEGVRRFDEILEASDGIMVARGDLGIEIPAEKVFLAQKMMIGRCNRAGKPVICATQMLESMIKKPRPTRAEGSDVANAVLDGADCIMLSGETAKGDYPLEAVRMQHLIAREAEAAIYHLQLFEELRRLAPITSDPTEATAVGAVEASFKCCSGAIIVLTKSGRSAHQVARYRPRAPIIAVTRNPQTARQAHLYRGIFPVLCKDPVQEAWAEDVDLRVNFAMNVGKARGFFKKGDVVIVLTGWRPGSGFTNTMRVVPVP
Method in brief: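 Screening used highly purified human pyruvate kinase M2 under submaximal activity, with PEP at its Km and ADP below Km. After an hour at room temperature, ATP was read by luciferase luminescence.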

[17] = qHTS Assay for Identification of Small Molecule Antagonists for NFkB Signaling Pathway (AID 895; active means well fitted inhibition curve with a large enough effect in the signal ratio, with a control signal flat, not every such curve was filed as active; the % refers to the signal ratio; further: on the % scale 0 is the no-effect control and ±100 the full control effect); settings: NFkB beta-lactamase reporter cells, FRET ratio 460/530, stimulated with 10 pM TNF alpha; series mostly up to 38.3 µM
Method in brief: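 Beta-lactamase reporter read-out (460 and 530 nm emission ratio, 405 nm excitation, 2 hrs substrate loading RT) after 5 hr stimulation with 10 pM TNF alpha in compound-treated NFkB-bla ME-180 cells in low-serum medium.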

[18] = qHTS Assay for Identification of Small Molecule Agonists for Thrombopoietin (TPO) Signaling Pathway (AID 917); settings: TPO signaling pathway reporter cells, agonist qHTS, stimulated with TPO at its EC50; series mostly up to 38.5 µM; further: on the % scale 0 is the no-effect control and ±100 the full control effect
Method in brief: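 Luciferase reporter (Glycoprotein IIb promoter) in IL-3-deprived Ba/F3 cells carrying human TPO receptor; compounds co-added with 26 pM TPO, incubated 24 h, 37 C. Steadylite luminescence measured after 10 min.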

[19] = target: Muscarinic acetylcholine receptor M1 (Rattus norvegicus) (UniProt P08482); test: qHTS Assay for Antagonists of Acetylcholine Muscarinic M1 Receptor: Kinetic Measurement of Intracellular Calcium Response (AID 943); settings: M1-expressing cells, kinetic intracellular calcium fluorescence; series mostly up to 35.3 µM;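 further: Fluo-4 calcium signal as peak divided by basal fluorescence over 4 min; nearly all actives have a fitted effect of over 75% in size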
Sequence of Muscarinic acetylcholine receptor M1 (Rattus norvegicus) (P08482 whole entry, looked up): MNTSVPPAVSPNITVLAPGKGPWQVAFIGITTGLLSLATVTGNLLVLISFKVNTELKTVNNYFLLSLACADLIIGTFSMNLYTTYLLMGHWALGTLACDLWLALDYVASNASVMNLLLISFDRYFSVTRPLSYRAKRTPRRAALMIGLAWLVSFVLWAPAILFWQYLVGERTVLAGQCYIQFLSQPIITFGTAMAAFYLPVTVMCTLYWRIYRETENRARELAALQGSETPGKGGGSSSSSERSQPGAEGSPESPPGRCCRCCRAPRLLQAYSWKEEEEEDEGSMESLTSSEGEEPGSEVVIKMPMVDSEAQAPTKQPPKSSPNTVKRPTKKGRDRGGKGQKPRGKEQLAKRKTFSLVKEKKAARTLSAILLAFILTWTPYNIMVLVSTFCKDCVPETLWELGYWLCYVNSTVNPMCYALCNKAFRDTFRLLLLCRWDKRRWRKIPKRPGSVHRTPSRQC
Method in brief: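 Quantitative HTS in CHO-M1 (rat receptor) cells: 10 min compound exposure ahead of 100 nM carbachol, Fluo-4 fluorescence followed 4 min, value expressed as peak-to-basal ratio.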

[20] = target: Muscarinic acetylcholine receptor M1 (Rattus norvegicus) (UniProt P08482); test: qHTS Assay for Antagonists of Acetylcholine Muscarinic M1 Receptor: Measurement of IP-One Response (AID 944); settings: CHO-M1 cells, IP-One HTRF, antagonist mode; series mostly up to 46.1 µM; further: nearly all actives have a fitted effect of over 75% in size
Method in brief: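 Antagonism was measured as loss of carbachol-driven (EC80) IP1 accumulation in CHO cells carrying rat M1, using a homogeneous IP-One TR-FRET kit read at 620 and 665 nm.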

Measured: activity, negative = inhibition

COC(C)=O
inactive: [1] | [2] | [3] | [4] | [5] | [6] | [7] | [8] | [9] | [10] | [11]

C1CNCCN1
inactive: [12] | [13]

O=C(O)c1cc2ccccc2c(Cc2c(O)c(C(=O)O)cc3ccccc23)c1O
inactive: [14] 1.36% [at 11.4 µM]

COC1=CC(=O)C[C@@H](C)[C@@]12Oc1c(Cl)c(OC)cc(OC)c1C2=O
inactive: [14]

CN[C@H]1CC[C@@H](c2ccc(Cl)c(Cl)c2)c2ccccc21
inactive: [15] | [16]

NCCCC(=O)O
inactive: [17] | [14] | [12] | [18] | [13] | [19] | [20] | [15] | [16]

Cc1ccc(OC[C@H](O)[C@H](C)NC(C)C)c2c1CCC2
inactive: [18] | [19] | [20] | [15] | [16]

O=C(O)CC(O)(CC(=O)O)C(=O)O
inactive: [12] | [1] | [13] | [2] | [3] | [4] | [5] | [6] | [7] | [8] | [9] | [10] | [11]

CCCCCCCCCC(=O)O
inactive: [1] | [2] | [3] | [4] | [5] | [6] | [7] | [8] | [9] | [10] | [11]

CCCCCCCCCCCCCCCC(=O)OC/C=C(C)/C=C/C=C(C)/C=C/C1=C(C)CCCC1(C)C
inactive: [12] | [13]

CN(C)Cc1ccccc1
inactive: [1] | [2] | [3] | [4] | [5] | [6] | [7] | [8] | [9] | [10] | [11]

C=Cc1ccccc1
inactive: [1] | [2] | [3] | [4] | [5] | [6] | [7] | [8] | [9] | [10] | [11]
